Assay results: the supplement of paper PMC10849652
Targets with a hit are over-represented here; the source holds about 8,800 in all. About 0.5% of all pairs of compound and target were hits. A number with no mark means an inactive call.

Key:
Assay in all cases: log2 fold change, soluble protein after heating vs DMSO (PISA); higher = thermal stabilisation; K562 lysate, 10 uM; active = over 0.2 and 3.5 SD of the protein, either way, in both replicates (recomputed)
[1] = compound: Cc1cn(-c2cc(NC(=O)c3ccc(C)c(Nc4nccc(-c5cccnc5)n4)c3)cc(C(F)(F)F)c2)cn1 [nilotinib]
Summary of the method: (§1)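 Values give the log-two fold change in thermal stability against solvent controls, from duplicates. Crude K562 extract at 1 mg/mL protein, made by dounce homogenisation in PBS pH 7.4 with 1 mM MgCl2, was treated with 10 μM compound for 30 min. After 3 min heating across 48°C-58°C, aliquots were pooled, adjusted to 0.5% NP-40 at 4°C and centrifuged at 21,000xg for 90 min. The supernatant was measured by TMTpro 16plex LC-MS/MS with channel sums equalised.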

[2] = compound: Cc1nc(Nc2n[nH]c3c2CN(C(=O)N[C@H](CN(C)C)c2ccccc2)C3(C)C)c2sccc2n1
Summary of the method: as §1

[3] = compound: Cc1nc(Nc2ncc(C(=O)Nc3c(C)cccc3Cl)s2)cc(N2CCN(CCO)CC2)n1 [dasatinib]
Summary of the method: as §1

[4] = compound: Cc1ncc(-c2ccnc(Nc3ccc(S(C)(=O)=O)cc3)n2)n1C(C)C
Summary of the method: as §1

[5] = compound: Cn1cc(-c2ccc3c(c2)CCN3C(=O)Cc2cccc(C(F)(F)F)c2)c2c(N)ncnc21
Summary of the method: as §1

[6] = compound: Cn1cc(CNCC2CCN(c3ncc(C(=O)NO)cn3)CC2)c2ccccc21 [quisinostat]
Summary of the method: as §1

[7] = compound: Cn1cncc1[C@@](N)(c1ccc(Cl)cc1)c1ccc2c(c1)c(-c1cccc(Cl)c1)cc(=O)n2C [tipifarnib]
Summary of the method: as §1

[8] = compound: NC(=O)Nc1cc(-c2cccc(F)c2)sc1C(=O)N[C@H]1CCCNC1
Summary of the method: as §1

[9] = compound: NC(=O)c1cnc(N[C@@H]2CCCC[C@@H]2N)nc1Nc1cccc(-n2nccn2)c1
Summary of the method: as §1

[10] = compound: NC1(c2ccc(-c3nc4ccn5c(=O)[nH]nc5c4cc3-c3ccccc3)cc2)CCC1
Summary of the method: as §1

UniProt Q9BVS4, sequence (Q9BVS4 whole entry, looked up): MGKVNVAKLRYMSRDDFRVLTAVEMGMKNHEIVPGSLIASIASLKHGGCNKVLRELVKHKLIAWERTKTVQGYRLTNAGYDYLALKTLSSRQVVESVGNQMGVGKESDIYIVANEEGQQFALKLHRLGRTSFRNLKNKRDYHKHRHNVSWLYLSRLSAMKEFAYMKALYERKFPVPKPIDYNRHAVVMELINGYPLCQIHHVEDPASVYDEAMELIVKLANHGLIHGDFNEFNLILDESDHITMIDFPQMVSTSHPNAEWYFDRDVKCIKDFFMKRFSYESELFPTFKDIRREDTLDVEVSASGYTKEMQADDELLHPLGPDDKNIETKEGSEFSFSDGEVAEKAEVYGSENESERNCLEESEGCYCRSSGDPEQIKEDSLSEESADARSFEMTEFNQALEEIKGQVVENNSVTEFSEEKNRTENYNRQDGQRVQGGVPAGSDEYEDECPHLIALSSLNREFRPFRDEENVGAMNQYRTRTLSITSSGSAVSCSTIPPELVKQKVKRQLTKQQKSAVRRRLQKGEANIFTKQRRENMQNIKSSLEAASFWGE
UniProt P35250, sequence (P35250 whole entry, looked up): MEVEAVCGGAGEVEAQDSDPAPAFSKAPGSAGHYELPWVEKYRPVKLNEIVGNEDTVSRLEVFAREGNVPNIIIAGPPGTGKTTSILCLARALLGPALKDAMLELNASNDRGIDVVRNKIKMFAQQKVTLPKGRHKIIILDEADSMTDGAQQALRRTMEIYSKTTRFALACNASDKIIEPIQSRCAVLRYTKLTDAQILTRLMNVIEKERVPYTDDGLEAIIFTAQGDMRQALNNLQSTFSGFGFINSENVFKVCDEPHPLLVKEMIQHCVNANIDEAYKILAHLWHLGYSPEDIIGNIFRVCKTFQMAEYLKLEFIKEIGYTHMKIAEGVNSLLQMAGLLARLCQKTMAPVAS
UniProt Q9H0R6, sequence (Q9H0R6 whole entry, looked up): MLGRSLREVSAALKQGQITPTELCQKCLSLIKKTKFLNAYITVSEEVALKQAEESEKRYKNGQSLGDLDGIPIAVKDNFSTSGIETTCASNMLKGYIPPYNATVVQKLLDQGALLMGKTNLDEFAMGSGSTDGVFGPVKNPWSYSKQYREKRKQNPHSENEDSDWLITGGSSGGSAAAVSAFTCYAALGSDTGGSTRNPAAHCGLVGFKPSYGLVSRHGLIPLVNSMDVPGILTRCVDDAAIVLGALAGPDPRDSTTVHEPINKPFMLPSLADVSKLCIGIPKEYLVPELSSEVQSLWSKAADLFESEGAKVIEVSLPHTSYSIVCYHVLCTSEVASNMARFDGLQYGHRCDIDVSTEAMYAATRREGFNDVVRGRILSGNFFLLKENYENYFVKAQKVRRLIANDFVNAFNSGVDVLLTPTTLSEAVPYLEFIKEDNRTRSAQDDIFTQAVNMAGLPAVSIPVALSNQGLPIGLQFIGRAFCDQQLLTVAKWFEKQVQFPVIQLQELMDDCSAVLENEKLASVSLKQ
UniProt O14730, sequence (O14730 whole entry, looked up): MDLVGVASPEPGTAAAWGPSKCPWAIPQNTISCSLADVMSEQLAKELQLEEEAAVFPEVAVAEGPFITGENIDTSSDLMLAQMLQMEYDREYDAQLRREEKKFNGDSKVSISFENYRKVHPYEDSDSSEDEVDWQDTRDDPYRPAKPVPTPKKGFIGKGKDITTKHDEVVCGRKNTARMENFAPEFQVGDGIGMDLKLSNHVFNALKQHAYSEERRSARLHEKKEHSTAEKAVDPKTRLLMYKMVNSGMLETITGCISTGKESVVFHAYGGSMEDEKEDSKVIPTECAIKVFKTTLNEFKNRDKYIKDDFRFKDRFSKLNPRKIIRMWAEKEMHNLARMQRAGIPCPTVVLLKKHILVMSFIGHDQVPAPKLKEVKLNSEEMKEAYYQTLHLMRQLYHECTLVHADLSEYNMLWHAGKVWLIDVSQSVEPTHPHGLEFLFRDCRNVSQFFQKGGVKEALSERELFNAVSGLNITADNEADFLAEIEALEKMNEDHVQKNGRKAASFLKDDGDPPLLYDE
UniProt P31040, sequence (P31040 whole entry, looked up): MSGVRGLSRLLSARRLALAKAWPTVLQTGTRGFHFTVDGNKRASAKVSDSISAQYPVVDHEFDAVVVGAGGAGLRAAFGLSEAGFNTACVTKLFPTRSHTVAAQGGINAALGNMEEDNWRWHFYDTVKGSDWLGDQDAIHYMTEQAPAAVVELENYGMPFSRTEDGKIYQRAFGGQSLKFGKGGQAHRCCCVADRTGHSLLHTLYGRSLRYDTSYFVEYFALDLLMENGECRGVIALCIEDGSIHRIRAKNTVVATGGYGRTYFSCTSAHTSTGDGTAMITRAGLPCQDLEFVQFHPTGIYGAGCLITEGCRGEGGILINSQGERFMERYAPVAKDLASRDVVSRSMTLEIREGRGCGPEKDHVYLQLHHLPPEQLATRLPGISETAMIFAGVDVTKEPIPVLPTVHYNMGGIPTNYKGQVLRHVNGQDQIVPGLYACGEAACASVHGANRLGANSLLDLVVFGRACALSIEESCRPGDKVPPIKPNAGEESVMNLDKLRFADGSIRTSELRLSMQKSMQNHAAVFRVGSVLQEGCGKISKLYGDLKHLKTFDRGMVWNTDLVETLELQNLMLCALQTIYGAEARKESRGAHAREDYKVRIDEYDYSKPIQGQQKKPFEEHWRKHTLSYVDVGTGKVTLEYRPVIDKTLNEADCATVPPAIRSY
UniProt Q86U06, sequence (Q86U06 whole entry, looked up): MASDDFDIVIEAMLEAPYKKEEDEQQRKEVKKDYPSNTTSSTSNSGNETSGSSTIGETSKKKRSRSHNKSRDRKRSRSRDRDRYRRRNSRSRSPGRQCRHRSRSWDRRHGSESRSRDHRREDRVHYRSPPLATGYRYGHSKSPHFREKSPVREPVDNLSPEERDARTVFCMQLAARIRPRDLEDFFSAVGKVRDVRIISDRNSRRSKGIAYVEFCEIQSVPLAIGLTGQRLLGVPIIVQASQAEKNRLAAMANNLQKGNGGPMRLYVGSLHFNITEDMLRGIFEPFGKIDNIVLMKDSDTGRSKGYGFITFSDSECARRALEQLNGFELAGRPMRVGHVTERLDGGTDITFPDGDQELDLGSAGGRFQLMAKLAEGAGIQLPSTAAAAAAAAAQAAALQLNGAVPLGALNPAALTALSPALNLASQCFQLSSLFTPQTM
UniProt P58004, sequence (P58004 whole entry, looked up): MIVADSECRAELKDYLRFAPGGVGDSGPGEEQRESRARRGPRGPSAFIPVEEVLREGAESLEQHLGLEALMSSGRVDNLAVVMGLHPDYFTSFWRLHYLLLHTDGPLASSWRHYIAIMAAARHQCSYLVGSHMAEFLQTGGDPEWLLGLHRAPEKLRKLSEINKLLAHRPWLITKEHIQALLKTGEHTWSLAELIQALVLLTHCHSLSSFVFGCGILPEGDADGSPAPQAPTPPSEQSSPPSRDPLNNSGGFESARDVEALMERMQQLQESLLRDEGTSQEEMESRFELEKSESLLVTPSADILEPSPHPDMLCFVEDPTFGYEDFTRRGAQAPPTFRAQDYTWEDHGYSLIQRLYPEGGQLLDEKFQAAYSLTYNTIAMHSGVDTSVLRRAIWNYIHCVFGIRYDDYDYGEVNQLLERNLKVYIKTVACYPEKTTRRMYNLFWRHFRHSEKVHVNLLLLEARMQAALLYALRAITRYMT
UniProt Q9H1K0, sequence (Q9H1K0 whole entry, looked up): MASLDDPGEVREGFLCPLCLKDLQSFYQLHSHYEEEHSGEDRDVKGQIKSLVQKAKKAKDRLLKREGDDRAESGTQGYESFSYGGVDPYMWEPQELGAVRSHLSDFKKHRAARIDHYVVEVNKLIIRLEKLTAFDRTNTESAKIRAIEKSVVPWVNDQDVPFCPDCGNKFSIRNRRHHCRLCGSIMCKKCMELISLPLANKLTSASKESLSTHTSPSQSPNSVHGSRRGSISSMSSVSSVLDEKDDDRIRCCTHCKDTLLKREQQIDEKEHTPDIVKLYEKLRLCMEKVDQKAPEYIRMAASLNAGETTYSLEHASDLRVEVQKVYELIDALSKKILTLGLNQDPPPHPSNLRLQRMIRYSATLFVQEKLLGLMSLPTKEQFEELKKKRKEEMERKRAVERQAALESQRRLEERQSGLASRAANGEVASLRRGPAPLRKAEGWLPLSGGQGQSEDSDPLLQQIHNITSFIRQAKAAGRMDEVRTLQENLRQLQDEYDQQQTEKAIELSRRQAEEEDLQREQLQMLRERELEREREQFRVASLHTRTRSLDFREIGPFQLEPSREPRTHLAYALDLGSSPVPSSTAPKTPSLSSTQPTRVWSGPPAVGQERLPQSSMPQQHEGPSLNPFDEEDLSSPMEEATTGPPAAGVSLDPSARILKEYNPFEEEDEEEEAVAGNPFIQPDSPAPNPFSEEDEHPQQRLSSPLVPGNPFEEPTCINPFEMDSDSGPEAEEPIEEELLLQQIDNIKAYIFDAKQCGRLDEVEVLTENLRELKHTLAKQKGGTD
UniProt Q99643, sequence (Q99643 whole entry, looked up): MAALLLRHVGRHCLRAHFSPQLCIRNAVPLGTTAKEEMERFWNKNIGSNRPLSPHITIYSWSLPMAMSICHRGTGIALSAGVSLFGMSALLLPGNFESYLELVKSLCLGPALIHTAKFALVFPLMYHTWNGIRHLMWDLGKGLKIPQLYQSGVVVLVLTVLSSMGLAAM
UniProt P60059, sequence (P60059 whole entry, looked up): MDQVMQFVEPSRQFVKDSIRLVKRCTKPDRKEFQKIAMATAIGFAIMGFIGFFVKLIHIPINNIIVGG
UniProt P35249, sequence (P35249 whole entry, looked up): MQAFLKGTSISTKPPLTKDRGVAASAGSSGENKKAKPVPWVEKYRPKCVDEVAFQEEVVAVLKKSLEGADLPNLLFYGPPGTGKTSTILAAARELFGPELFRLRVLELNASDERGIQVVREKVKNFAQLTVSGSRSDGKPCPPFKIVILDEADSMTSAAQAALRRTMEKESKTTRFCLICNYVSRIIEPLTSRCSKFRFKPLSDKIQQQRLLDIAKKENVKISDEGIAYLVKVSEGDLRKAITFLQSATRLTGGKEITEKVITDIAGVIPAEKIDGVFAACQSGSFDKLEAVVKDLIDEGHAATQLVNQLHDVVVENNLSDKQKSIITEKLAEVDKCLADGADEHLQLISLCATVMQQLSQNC

| Target | log2 fold change [1] | log2 fold change [2] | log2 fold change [3] | log2 fold change [4] | log2 fold change [5] | log2 fold change [6] | log2 fold change [7] | log2 fold change [8] | log2 fold change [9] | log2 fold change [10] |
| --- | --- | --- | --- | --- | --- | --- | --- | --- | --- | --- |
| RINT1 (UniProt Q6NUQ1) | 0.043 | 0.075 | -0.115 | 0.028 | 0.012 | -0.029 | -0.044 | 0.071 | 0.001 | -0.014 |
| SEC16A isoform 5 (UniProt O15027) | -0.119 | 0.008 | -0.007 | 0.006 | -0.002 | -0.054 | -0.036 | 0.032 | 0.004 | -0.011 |
| RPL36AL (UniProt Q969Q0) | 0.034 | 0.038 | 0.094 | 0.055 | 0.04 | 0.329 (active) | 0.058 | 0.01 | -0.026 | -0.009 |
| SDHA (UniProt P31040) | 0.035 | 0.009 | 0.016 | 0.004 | -0.033 | -0.022 | -0.034 | -0.037 | -0.013 | 0.007 |
| RAD50 isoform 2 (UniProt Q92878) | -0.004 | 0.016 | -0.042 | -0.003 | 0.026 | -0.031 | -0.02 | 0.016 | 0.005 | 0.001 |
| REEP5 (UniProt Q00765) | 0.107 | -0.011 | 0.056 | 0.003 | -0.012 | 0.005 | 0.026 | -0.024 | 0 | -0.023 |
| SCO1 (UniProt O75880) | 0.046 | 0.029 | 0.001 | -0.095 | 0 | -0.13 | -0.108 | -0.033 | 0.029 | 0.001 |
| RBM23 isoform 2 (UniProt Q86U06) | 0.172 | 0.021 | -0.004 | -0.065 | -0.061 | -0.047 | -0.168 | -0.024 | -0.056 | 0.021 |
| RIOK2 (UniProt Q9BVS4) | 0.002 | 0.034 | 0.01 | 0.537 (active) | -0.023 | -0.054 | -0.013 | 0.05 | 0.198 | -0.03 |
| RAP1B (UniProt F5GZG1) | 0.012 | -0.066 | 0.05 | -0.253 | 0.047 | -0.011 | -0.058 | 0.087 | -0.019 | -0.029 |
| RAP1GAP isoform 4 (UniProt P47736) | -0.002 | -0.015 | 0 | 0.017 | 0.028 | -0.046 | -0.013 | 0.029 | -0.021 | -0.034 |
| RIOK3 (UniProt O14730) | 0.017 | -0.027 | -0.05 | -0.076 | 0.002 | -0.063 | 0.008 | 0.01 | 0.009 | 0.014 |
| RPTOR (UniProt Q8N122) | -0.005 | -0.035 | -0.041 | -0.016 | 0.011 | -0.057 | 0.014 | 0.047 | 0.006 | -0.041 |
| SESN2 (UniProt P58004) | 0.019 | 0.027 | -0.023 | 0.021 | 0.028 | -0.051 | 0.007 | 0.092 | 0.034 | -0.057 |
| SEC61G (UniProt P60059) | -0.007 | -0.061 | 0 | 0.089 | -0.033 | -0.045 | 0.134 | -0.01 | 0.023 | 0.053 |
| RAB1B (UniProt Q9H0U4) | 0.016 | 0.003 | -0.058 | -0.029 | -0.001 | 0.016 | -0.04 | -0.052 | -0.041 | 0.002 |
| RAI14 isoform 2 (UniProt Q9P0K7) | -0.004 | -0.006 | -0.003 | -0.05 | 0.013 | -0.023 | -0.036 | -0.02 | 0.012 | -0.013 |
| QSER1, A0A3B3IRW6 | -0.028 | 0.056 | 0.018 | 0.042 | 0.052 | -0.117 | -0.048 | 0.064 | -0.027 | -0.048 |
| QRSL1 (UniProt Q9H0R6) | -0.022 | 0.031 | -0.018 | 0.069 | 0.07 | -0.054 | -0.002 | 0.034 | -0.02 | -0.031 |
| RBSN (UniProt Q9H1K0) | -0.047 | 0.057 | -0.106 | 0.034 | -0.004 | -0.04 | -0.036 | 0.05 | 0.039 | 0.029 |
| RRM1 (UniProt P23921) | -0.003 | 0.008 | -0.026 | 0.001 | 0.016 | -0.018 | 0.007 | 0.016 | -0.002 | -0.038 |
| SCO2 (UniProt O43819) | 0.15 | -0.283 | -0.05 | -0.337 | 0.106 | 0.007 | -0.062 | -0.005 | 0.05 | -0.1 |
| RNPC3 (UniProt Q96LT9) | -0.104 | 0.069 | 0.042 | 0.01 | -0.061 | -0.071 | -0.075 | -0.063 | -0.056 | 0.06 |
| SDHC (UniProt Q99643) | -0.009 | 0.056 | -0.001 | -0.006 | -0.015 | 0 | -0.068 | -0.057 | -0.016 | 0.028 |
| SAR1A (UniProt Q9NR31) | 0.145 | 0.164 | 0.017 | -0.009 | 0.01 | 0.095 | -0.172 | -0.055 | -0.154 | -0.045 |
| S100A11 (UniProt P31949) | 0.067 | 0.007 | 0.013 | 0.056 | -0.02 | 0.05 | 0.041 | -0.033 | 0 | -0.006 |
| RFC2 (UniProt P35250) | 0.005 | -0.018 | -0.027 | -0.012 | 0.062 | -0.04 | -0.014 | 0.036 | 0.014 | -0.05 |
| RFC4 (UniProt P35249) | 0.001 | -0.029 | -0.068 | -0.002 | 0.047 | -0.016 | -0.004 | 0.03 | 0.015 | -0.011 |
| RPS6KB1 (UniProt P23443) | -0.034 | 0.077 | -0.003 | 0.001 | 0.003 | -0.049 | -0.008 | 0.035 | -0.014 | 0.405 (active) |
| RABGGTB (UniProt P53611) | 0.005 | 0.003 | 0.017 | 0.006 | -0.009 | -0.02 | -0.013 | 0.033 | -0.016 | 0.031 |
